In PubChem BioAssay (NCI):
This is part of a sample that, as a whole, favours compounds with a hit. Of some 83,000 tested, about 20% had one in any assay.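 Cells were grown in 96-well plates and exposed to the test compound at a single concentration for 48 hours; results are reported as percent growth, with values below 10 considered active.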 The source made the active and inactive calls.

Tests used:
Assay in all cases: NCI-60 one-dose screen, 48 h (100 = growth as untreated, 0 = no growth, -100 = all killed)
Settings in all cases: 10 µM unless noted
NCI-H23 lung = test system: NCI-H23 lung
NCI-H226 lung = test system: NCI-H226 lung
NCI-H322M lung = test system: NCI-H322M lung
HOP-62 NSCLC = test system: HOP-62 NSCLC
NCI-H460 lung = test system: NCI-H460 lung
HOP-92 NSCLC = test system: HOP-92 NSCLC
NCI-H522 lung = test system: NCI-H522 lung
A549/ATCC NSCLC = test system: A549/ATCC NSCLC
786-0 renal = test system: 786-0 renal
COLO 205 colon = test system: COLO 205 colon
DU-145 prostate = test system: DU-145 prostate
K-562 leukemia = test system: K-562 leukemia
MALME-3M melanoma = test system: MALME-3M melanoma
MDA-MB-231 breast = test system: MDA-MB-231 breast
RXF 393 renal = test system: RXF 393 renal
SF-268 CNS = test system: SF-268 CNS
SF-295 CNS = test system: SF-295 CNS
SF-539 CNS = test system: SF-539 CNS
UACC-257 melanoma = test system: UACC-257 melanoma
M14 melanoma = test system: M14 melanoma

Measured: growth

Cn1c(=O)c2[nH]c(N/N=C/c3ccccc3Br)nc2n(C)c1=O
inactive: NCI-H23 lung 107% | NCI-H226 lung 110% | NCI-H322M lung 95.5% | HOP-62 NSCLC 112% | NCI-H460 lung 110% | HOP-92 NSCLC 104% | NCI-H522 lung 89.7% | A549/ATCC NSCLC 101% | 786-0 renal 96.9% | COLO 205 colon 137% | DU-145 prostate 104% | K-562 leukemia 87.9% | MALME-3M melanoma 107% | MDA-MB-231 breast 97.8% | RXF 393 renal 121% | SF-268 CNS 104% | SF-295 CNS 92.2% | SF-539 CNS 113% | UACC-257 melanoma 117% | M14 melanoma 99.9%

COc1ccc(N2CCC(=O)NC2=S)cc1
inactive: NCI-H23 lung 96.2% | NCI-H226 lung 98.6% | NCI-H322M lung 112% | HOP-62 NSCLC 107% | NCI-H460 lung 104% | HOP-92 NSCLC 125% | NCI-H522 lung 88.9% | A549/ATCC NSCLC 108% | 786-0 renal 104% | COLO 205 colon 106% | DU-145 prostate 115% | K-562 leukemia 107% | MALME-3M melanoma 110% | MDA-MB-231 breast 102% | RXF 393 renal 109% | SF-268 CNS 99.8% | SF-295 CNS 100% | SF-539 CNS 99.4% | UACC-257 melanoma 108% | M14 melanoma 98.7%

CCc1ccc(Oc2cn[nH]c2-c2ccc(OCCc3ccc(F)cc3)cc2O)cc1
inactive: NCI-H23 lung 92.8% | NCI-H226 lung 96.7% | NCI-H322M lung 98.6% | HOP-62 NSCLC 114% | NCI-H460 lung 94.8% | HOP-92 NSCLC 83.2% | A549/ATCC NSCLC 66.9% | 786-0 renal 99.7% | COLO 205 colon 108% | DU-145 prostate 90.5% | K-562 leukemia 100% | MALME-3M melanoma 95.1% | MDA-MB-231 breast 85% | RXF 393 renal 111% | SF-268 CNS 88.9% | SF-295 CNS 99.2% | SF-539 CNS 106% | UACC-257 melanoma 93.3% | M14 melanoma 83.1%
active: NCI-H522 lung -36.5%

CC(=O)[C@@H]1CCC=C2CC[C@]3(C)[C@@H](CC[C@@H]4[C@@]5(C)CCCNC(C)(C)[C@@H]5CC[C@]43C)[C@H]21
inactive: NCI-H226 lung 23.2% | SF-268 CNS 12.3%
active: NCI-H23 lung -58.8% | NCI-H322M lung -42.3% | HOP-62 NSCLC -63.5% | NCI-H460 lung -34.6% | HOP-92 NSCLC -32.5% | NCI-H522 lung -74.1% | A549/ATCC NSCLC -78.1% | 786-0 renal -89.5% | COLO 205 colon -81% | DU-145 prostate -36.8% | K-562 leukemia -44.6% | MALME-3M melanoma -56.1% | MDA-MB-231 breast -76.5% | RXF 393 renal -91.9% | SF-295 CNS -84.7% | SF-539 CNS 9.45% | UACC-257 melanoma -67.4% | M14 melanoma -82.1%
